# Test results reported in the supplement of paper PMC3334620.
# Over roughly 33,000 sequences, “E-score (-0.5 to 0.5)” has its median near -0.0034; the highest 2% begin near 0.25. This excerpt belongs to a sample that is enriched for the highest values.
# Molecular target: T1, Yap3 (UniProt P38749)
# T1 sequence: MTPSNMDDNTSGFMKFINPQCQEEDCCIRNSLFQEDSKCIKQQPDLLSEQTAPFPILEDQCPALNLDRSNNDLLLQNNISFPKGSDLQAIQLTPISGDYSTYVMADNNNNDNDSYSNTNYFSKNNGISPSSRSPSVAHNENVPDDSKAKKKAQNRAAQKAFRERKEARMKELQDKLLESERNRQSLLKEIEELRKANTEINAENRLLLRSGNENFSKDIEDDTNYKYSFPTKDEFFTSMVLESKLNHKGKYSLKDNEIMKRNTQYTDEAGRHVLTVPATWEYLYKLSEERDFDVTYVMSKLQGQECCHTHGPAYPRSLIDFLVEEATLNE
# Test: PBM E-score (8-mer binding enrichment) (E-score (-0.5 to 0.5)); higher = stronger / more preferred TF binding
# Details: protein concentration: 100 nM; construct: GST-full length
# Method: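 Universal 'all 10-mer' protein binding microarrays (Agilent AMADID 015681) probed with GST-tagged S. cerevisiae TFs (full-length or DBD) made by in vitro transcription/translation (PURExpress), about 100-200 nM. Bound TF was detected with fluorescent anti-GST. Each ungapped 8-mer (which stands for itself and its reverse complement) is scored by the PBM enrichment score (E-score), a modified Wilcoxon-Mann-Whitney statistic from -0.5 to +0.5, computed with the Universal PBM Analysis Suite. Scale: above 0.35 generally sequence-specific binding.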
row,Sequence,PBM E-score
1,AAGTATCA,0.052
2,AATGTAAG,0.307
3,CCAATTGA,0.0344
4,GCACATAA,0.131
5,AGAATTTA,0.276
6,AATAGCCG,0.0258
7,GATTTCAA,0.0767
8,CGCGTAAA,0.255
9,CTGACACC,-0.174
10,ATGACTAA,0.431
11,CATATCAA,0.275
12,CGTGAGTA,-0.0244
13,CGAACTTA,0.0175
14,ATTAAGGC,0.0716
15,ATAAGAAA,0.207
16,ACAGAAAC,0.285
17,CAGACAAA,0.126
18,ACACGTAA,0.217
19,GTCAGCCA,-0.0924
20,ACTATTAC,0.149
21,CTTTGATA,0.189
22,CCAATTAA,0.0782
23,AACGAACA,0.259
24,CTAATCAC,0.271
25,ATATCTCA,0.268

row,Sequence,PBM E-score
1,GGAATCGA,-0.059
2,AATATAAG,0.353
3,CTCCAACA,0.141
4,GGGAAATA,0.0786
5,CTCGGAAA,0.0289
6,CTAAAGTA,-0.0221
7,CGGTAAAA,0.114
8,CCATTACG,0.0884
9,CGTCCAAC,0.0756
10,ATACATTA,0.266
11,AATAAAAT,0.239
12,ATTCAGAA,0.0683
13,CATCCTAG,-0.0476
14,GGTCGCGA,0.0906
15,AATCGCTA,-0.00025
16,AACTTGAT,0.15
17,AAACCCTT,0.0938
18,CTCGAGAC,0.124
19,TATAAAAA,0.265
20,TGACGTCA,0.331
21,CAAACGAA,0.0114
22,AATTACGT,0.308
23,AAACGGAC,-0.155
24,ATACTTCG,-0.0772
25,GTTTTATA,0.139

row,Sequence,PBM E-score
1,CTATTACA,0.163
2,CTGGTTGA,-0.256
3,GTACGTAC,0.0261
4,CATAAGTC,0.112
5,ATTAGAGC,0.116
6,ATTAACAA,0.282
7,GAAGACCA,-0.105
8,ATGTAACG,0.164
9,ATATTTTC,0.261
10,CAGTAGCA,-0.0517
11,AGTATTAA,0.186
12,AACGGAAT,0.262
13,GCGTAAAA,0.231
14,AATTATCG,0.267
15,AAAATTAG,0.227
16,CGCTACAC,-0.0665
17,TAAAGTGA,0.263
18,GACTCTTA,0.141
19,ATGTAACA,0.256
20,GATTACGA,0.291
21,ATTTTTAG,-0.0279
22,AGGATTGA,0.129
23,GCACTATA,0.0864
24,GGGGAGAC,-0.304
25,TGAGCTCA,0.0969

row,Sequence,PBM E-score
1,TAATAGTA,0.142
2,AATCAATG,0.2
3,ACCATAAG,-0.0758
4,TATGGTCA,0.0184
5,CATCAACA,0.255
6,CTGTGGCC,-0.361
7,AGCACACT,0.0288
8,TATTTCAA,0.235
9,AATCCGGC,0.0559
10,GTATCAGA,-0.0367
11,ACGCTCAC,-0.0296
12,CTGTGACA,0.0329
13,ACTACTAC,0.0925
14,ACCTAAAC,0.122
15,ACATATTA,0.305
16,ATTTAGTG,0.204
17,CTTTGACC,0.0628
18,CCATAATA,0.214
19,GGGATCGA,-0.124
20,GACTGTCC,-0.203
21,GAAGCTAA,-0.136
22,AAACGGGA,0.12
23,AAACTAAG,0.186
24,CGTCTGAA,-0.104
25,AATCAACA,0.304

row,Sequence,PBM E-score
1,CCGCGCGC,0.0469
2,CTGCACTC,0.0431
3,TGTAGTAA,0.128
4,ATTATGCC,0.119
5,CATTTATA,0.215
6,CCTGGGTA,-0.172
7,AATCAGGA,0.0679
8,CAAGACAA,0.0625
9,ACGAAAAT,0.257
10,GTATATAC,0.0969
11,ATGTAGCA,-0.00878
12,CCAGTTAA,0.143
13,GTATCTGA,0.133
14,ATAAGTCA,0.262
15,GAGGGGCA,-0.299
16,CTGCCCTA,-0.132
17,ACAGCAAG,0.247
18,ATAAGAAC,0.289
19,ACGTCCTA,0.00661
20,TTACAAAA,0.256
21,AAACCACC,0.0609
22,CGACGTAA,0.19
23,AGAGGTAC,-0.248
24,GTTAACAA,0.205
25,AGAATAAA,0.261

row,Sequence,PBM E-score
1,CAACCGCC,-0.103
2,GTTTAGTA,0.275
3,ATATATAT,0.231
4,CTTAGTCC,-0.0515
5,AAATAGAA,0.0373
6,ACCCTATA,-0.084
7,ACACCCTG,-0.133
8,CTCTAAAC,0.167
9,AAGTAATA,0.158
10,AAAGAAAA,0.18
11,CAGGTTAC,0.0255
12,GTGCAGCA,-0.204
13,CGAATCGA,0.301
14,GATAATCA,0.221
15,GTATATAA,0.217
16,AGTCGACG,0.23
17,ACTAGCGC,0.0683
18,ACAAAACG,0.173
19,CAATATCA,0.167
20,CCTACTAC,-0.17
21,ATAAGATG,0.176
22,ACCCTTCT,-0.142
23,AGAAATGA,0.0784
24,AGCACGCC,-0.157
25,ATATAATA,0.299

row,Sequence,PBM E-score
1,ATTAGTCC,0.207
2,TCATTCGA,0.195
3,CCATTGTC,0.0818
4,GTTGTTAA,0.298
5,CTCTATAC,-0.129
6,CCACCAAC,0.0331
7,AACTAATT,0.149
8,ATCATAAT,0.293
9,CTTAATAC,0.0534
10,ATTTATTC,0.212
11,GCCGAATA,0.115
12,ATTATGTG,0.291
13,GACTTTGA,0.00307
14,AGAGGTAA,-0.0121
15,CTATCAAA,0.155
16,CCATAATC,0.144
17,ATTAACAG,0.0676
18,GTACAAGA,0.0226
19,CTAACACA,0.146
20,ATAGAGAT,0.166
21,AACTAATA,0.342
22,CTGATTTA,0.14
